Results: PubChem BioAssay AID651674 (The Scripps Research Institute Molecular Screening Center, 2012)
The campaign covered roughly 2,200 compounds. About 1,700 (77%) were called active.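 Rule for the calls: active = mean inhibition across replicate wells exceeding the computed hit threshold (cut at about 13% in these data); inactive = the rest.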 The set was probably picked from earlier hits. Not all results are given here.

The molecules below were run against Hepatocyte nuclear factor 4-alpha (Homo sapiens) (UniProt P41235) (assay: HNF4 dimerization inhibitors, counter-screen for ABHD5-PLIN5 interaction inhibitor project, biochemical, split-luciferase complementation, luminescence (AID 651674;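 note: light from luciferase halves that rejoin when HNF4 fusion proteins dimerize; 0% = DMSO only wells and the 100% control is not given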)). Settings: at 4 µM, active compounds read high.
Chain of Hepatocyte nuclear factor 4-alpha (Homo sapiens) (P41235 whole entry, looked up, the tested form may be a part): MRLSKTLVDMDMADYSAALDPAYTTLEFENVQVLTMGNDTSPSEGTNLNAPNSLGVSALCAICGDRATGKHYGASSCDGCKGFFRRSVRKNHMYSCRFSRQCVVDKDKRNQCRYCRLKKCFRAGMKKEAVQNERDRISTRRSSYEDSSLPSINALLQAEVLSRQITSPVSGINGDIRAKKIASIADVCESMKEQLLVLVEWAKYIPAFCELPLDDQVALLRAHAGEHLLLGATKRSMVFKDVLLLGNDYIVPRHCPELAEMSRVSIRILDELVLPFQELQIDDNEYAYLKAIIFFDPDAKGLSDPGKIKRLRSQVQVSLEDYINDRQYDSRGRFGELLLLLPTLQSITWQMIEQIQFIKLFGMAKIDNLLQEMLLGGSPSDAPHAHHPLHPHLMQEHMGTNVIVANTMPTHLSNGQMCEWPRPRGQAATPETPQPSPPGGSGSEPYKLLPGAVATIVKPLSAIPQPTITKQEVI
In the case of `CCC(C(=O)OCCN(CC)CC)c1ccccc1` (configuration not stated), the inhibition is reported as 32.3% (active).
For `N#Cc1ccc(C(C(=O)NCc2ccccc2)n2c(=O)c(-c3ccco3)nc3ccccc32)cc1` (configuration not stated), the inhibition was 46.7% (active).
`CCN(CCCNC(=O)c1ccc2c(c1)NC(=O)CN2C)c1cccc(C)c1` was tested, and the inhibition was 76.9% (active).
For `C[C@@H](CN1CCC[C@H]1CN1C(N)=NC[C@@H]1Cc1ccccc1)N1C[C@@H](Cc2ccccc2)N(CCCC2CCCC2)C1=N`, the inhibition was 6.92% (inactive).
`O=C(NC1CCCCC1)C(c1cc2ccccc2o1)n1c(=O)c(-c2ccco2)nc2ccccc21` (configuration not stated) was tested, and the inhibition was 12.5% (active).
For `Cc1cccc(C)c1NC(=O)C(c1ccc(C(F)(F)F)cc1)n1c(=O)c(-c2ccco2)nc2ccccc21` (configuration not stated), the inhibition was 15.7% (active).
`CC1=CC(C)(C)Nc2ccc(OC(=O)C(Cc3ccccc3)N3C(=O)C4CCCCC4C3=O)cc21` (configuration not stated) was tested, and the inhibition was 15.7% (active).
In the case of `Cc1ccc(NC(=O)Cn2sc3ccccc3c2=O)cc1`, the inhibition is reported as 118% (active).
In the case of `C=C1C(=O)[C@]23C[C@H]1CCC2[C@@]1(C)C(C[C@@H]3O)[C@](C)(C(=O)O)CC[C@@H]1O` (some centres not stated), the inhibition is reported as 85.8% (active).
With `O=C(/C=C/c1ccc(Cl)cc1Cl)c1cccnc1` the inhibition was 105% (active).
For `COc1ccc(-n2cc(CNC3CCOCC3)c(-c3cccc(F)c3)n2)cc1`, the inhibition was -1.5% (inactive).
With `COC(=O)C1(C)NC(c2ccccc2OC)C2C(=O)N(c3ccccc3)C(=O)C21` (configuration not stated) the inhibition was 2.83% (inactive).
In the case of `O=C1C(Cl)=C(Oc2ccccc2)C(=O)c2ccccc21`, the inhibition is reported as 105% (active).
For `CCS(=O)(=O)Nc1ccc(C2=NN(S(=O)(=O)c3ccc(F)cc3)C(c3ccco3)C2)cc1` (configuration not stated), the inhibition was 9.93% (inactive).
In the case of `CSc1nnc(NC(=O)c2nc(S(=O)(=O)Cc3ccc(C)cc3)ncc2Cl)s1`, the inhibition is reported as 50.1% (active).
In the case of `COc1ccc(CCNC(=O)c2nnc(CS(=O)(=O)c3ccccc3)o2)cc1OC`, the inhibition is reported as 2.92% (inactive).
`Cc1ccc(CS(=O)(=O)c2ncc(Cl)c(C(=O)Nc3nnc(C)s3)n2)cc1` was tested, and the inhibition was 91.8% (active).
`c1ccc(CCC2=NCCn3cccc32)cc1` was tested, and the inhibition was 4.26% (inactive).
For `CC(C)(C)C1C/C(=C/c2ccco2)C(=O)/C(=C/c2ccco2)C1` (configuration not stated), the inhibition was 78.9% (active).
For `CC(=O)Nc1ccc(C=CC(=O)c2ccc([N+](=O)[O-])cc2)cc1`, the inhibition was 82.5% (active).
With `CCOC(=O)C(=Cc1ccccc1)C(=O)c1ccccc1` the inhibition was 97% (active).
For `O=C(NNc1ccccn1)c1ccc(Cl)nc1`, the inhibition was -6.91% (inactive).
With `Cc1c(CCOC(=O)CC23CC4CC(CC(C)(C4)C2)C3)sc[n+]1Cc1ccc([N+](=O)[O-])cc1` the inhibition was 5.79% (inactive).
In the case of `CCn1c(SC)nc(O)c(C(c2ccc(OC)c(O)c2)c2c(O)nc(SC)n(CC)c2=O)c1=O`, the inhibition is reported as 52.2% (active).
In the case of `OC(CNCC1CCCO1)Cn1c2ccc(Br)cc2c2cc(Br)ccc21` (configuration not stated), the inhibition is reported as -1.25% (inactive).
For `CC(=O)N(c1ccc2oc(=O)sc2c1)S(=O)(=O)c1ccc(C)cc1`, the inhibition was 17.5% (active).
With `O=C(Nc1nc(-c2ccco2)c(-c2ccco2)s1)c1ccco1` the inhibition was 77.9% (active).
With `COc1ccc(N/C=C(\C2OC(=O)c3ccccc32)[N+](=O)[O-])cc1` (configuration not stated) the inhibition was 22.1% (active).
For `Cc1ccc(NC(=O)c2cc(-c3ccc(C)o3)nc3ccccc23)nc1`, the inhibition was 44.1% (active).
For `O=C(N/N=C/C=C/c1ccco1)c1cccs1`, the inhibition was 39% (active).
In the case of `O=C1/C(=C\c2ccc([N+](=O)[O-])cc2)CS(=O)(=O)C/C1=C/c1ccc([N+](=O)[O-])cc1`, the inhibition is reported as 108% (active).
With `O=C1C=CC(=O)N1c1ccc(N2CCCCC2)cc1` the inhibition was 101% (active).
With `Cc1ccc(-n2nc(-c3ccco3)cc2C(=O)NCc2cccnc2)cc1` the inhibition was 79.1% (active).
With `Cc1cccc(CS(=O)(=O)c2ncc(Cl)c(C(=O)Nc3ccc(F)cc3)n2)c1` the inhibition was 86.8% (active).
With `CC1(Oc2ccccc2-c2ccno2)CCN(Cc2ccc(-c3ccccc3)o2)C1` (configuration not stated) the inhibition was 48.5% (active).
In the case of `COCCN(CCOC)c1nc(N)c2c(N)nc3c(c2c1C#N)CC(=O)N3Cc1ccc(Cl)cc1`, the inhibition is reported as 9.32% (inactive).
`COC(=O)c1nc(NC(=O)c2ccc(C(C)(C)C)cc2)n[nH]1` was tested, and the inhibition was 4.25% (inactive).
In the case of `O=C1C=C(c2ccc(Cl)cc2)C(=O)N1Nc1ccccc1`, the inhibition is reported as 107% (active).
For `O=C(/C(=C/c1cccc(Cl)c1)c1nc2ccccc2[nH]1)c1ccccc1`, the inhibition was 92% (active).
`COc1ccccc1-n1nnnc1S(=O)(=O)Cc1ccc(Cl)cc1` was tested, and the inhibition was 32.1% (active).
With `O=C(CCN1CCc2ccccc2C(O)(c2ccccc2)C1)c1ccc2c(c1)OCCO2` (configuration not stated) the inhibition was 100% (active).
With `C=C(C)C(=O)O[C@H]1C/C(C)=C\C(=O)/C=C(\C)[C@H](O)[C@@H]2OC(=O)C(=C)[C@@H]21` the inhibition was 54.8% (active).
In the case of `O=C(c1cccnc1)N(c1cc2sc(=O)oc2c2ccccc12)S(=O)(=O)c1ccccc1`, the inhibition is reported as 104% (active).
With `Nc1cccc(OCCCCCOc2cccc(N)c2)c1` the inhibition was -6.94% (inactive).
With `CCc1ccc(NC(=O)CSc2nnc(-c3cnccn3)n2Cc2ccco2)cc1` the inhibition was 25.6% (active).
In the case of `CCCCOC(=O)CNc1nnc(SCC(=O)OCC)[nH]c1=O`, the inhibition is reported as 103% (active).
`CN1CCC[C@@H]1CCO[C@](C)(c1ccccc1)c1ccc(Cl)cc1` was tested, and the inhibition was 9.44% (inactive).
